Source: PubChem
TROY signal inh: TROY signaling inhibition. Q293 LMP1-TROYcd NF-kB luciferase reporter, 4 h. inhibition, % at 10 µM. 360,000 compounds, 0.98% hits. AID 1347056;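 active = compounds whose plate-normalised and pattern-corrected inhibition of the luciferase reporter signal at the single screening dose is 50% or more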
EWS-Fli inh: EWS/Fli transcriptional activity inhibition | inhibition, % at 12.6 µM | A673 NR0B1-luciferase reporter, viability-normalised | 350,000 compounds, 0.67% hits;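 active = mean inhibition of at least 50% after viability correction, with every replicate also passing that limit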;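 also: firefly luciferase signal divided by Alamar Blue viability fluorescence both relative to DMSO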
LGR2 inh: inhibitors of bursicon-induced Drosophila LGR2 receptor cAMP signaling | HEK293 LGR2, CRE-luciferase, bursicon-stimulated, 4 h | inhibition, % at 9.99 µM | 380,000 compounds, 0.35% hits;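 active = drop in luminescence signal, shown as inhibition above about 50% in the replicate tests, limit read from the data, passing the limit was not always enough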;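 also: agonist challenge used bursicon conditioned medium at about half maximal strength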
EBV LMP1 NFkB: inhibitors of Epstein-Barr LMP1-induced NF-kappaB reporter; LMP1-induced NF-kappaB luciferase reporter cells, luminescence; inhibition, % at 12.5 µM; 350,000 compounds, 0.69% hits; AID 504558; in the data active = inhibition above about 41%;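 also: 0% = neutral control wells and 100% = reference inhibitor control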
TWEAK Fn14 block: blocks TWEAK-Fn14 interaction in a reporter cell assay | TWEAK-stimulated Fn14 reporter cells, luciferase luminescence, 8 h | inhibition, % at 10 µM | 360,000 compounds, 2% hits; in the data active = inhibition above about 50%
DNA binding: binds DNA displacing acridine orange. shares compounds with EWS-Fli inh. salmon sperm DNA acridine orange fluorescence polarization. AC35, µM (series often up to 68 µM), for inactives: top-dose activity change, negative = DNA binding. 640 compounds, 2% hits. AID 720586;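 active = fitted curve reaches a 35% signal fall AC35 below twice the sample's top valid tested dose, actives reach about 48 µM in these data; inactive = the rest, including activity in the rising direction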;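 also: lower polarization ratio signals compound binding to DNA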
Starred values were filed as active, the others as inactive; x = no result given. Sampled rows, rich in hits. Any-hit rate of the full collection: about 2.5%.

SMILES	TROY signal inh	EWS-Fli inh	LGR2 inh	EBV LMP1 NFkB	TWEAK Fn14 block	DNA binding
O=C(Cc1cccnc1)N1CCCCN2[C@H](CO)[C@@H](c3ccc(C#CC4CC4)cc3)[C@@H]2C1	x	6.7	x	x	x	x
C[C@@H]1O[C@@H](O[C@@H]2C=C3CC[C@@H]4C(CC[C@]5(C)[C@@H](c6ccc(=O)oc6)CC[C@]45O)[C@@]3(C)CC2)[C@H](O)[C@H](O)[C@H]1O (stereo partly specified)	50.9*	70.9*	86.0*	82.3*	85.9*	-9.6%
COC1C(C)OC(OC2CC(C)(O)Cc3cc4c(c(O)c32)C(=O)c2c(O)cc3c(c2C4=O)OC2OC3(C)C(O)C(N(C)C)C2O)C(OC)C1(C)OC (stereo unspecified)	11.8	55.7*	20.0	84.9*	14.9	1.26µM*
C[C@@H]1CN([C@@H](C)CO)C(=O)CCCn2cc(nn2)CO[C@@H]1CN(C)C(=O)Oc1ccc2ccccc2c1	x	-5.1	7.7	x	x	x
COC(=O)[C@H]1[C@H](CO)[C@H]2Cn3c(ccc(-c4ccccc4F)c3=O)[C@@H]1N2CC1CCCC1	x	66.2*	-0.5	x	x	-9.9%
CCCCCCOc1ccc(CN2CCN(CC)CC2)cc1	60.3*	x	x	13.2	65.9*	x
CC=Cc1ccc2n(c1=O)C[C@@H]1[C@@H](CO)[C@H](C(=O)OC)[C@H]2N1S(=O)(=O)c1ccccc1C (mixture of isomers)	x	18.7	-9.8	x	x	x
O=C(O)[C@H]1[C@H](CO)[C@H]2Cn3c(ccc(-c4ccccc4F)c3=O)[C@@H]1N2C(=O)Nc1ccccc1	x	-0.7	8.9	x	x	x
CN1[C@@H]2Cn3c(cccc3=O)[C@H]1[C@@H](C(=O)NCC1CC1)[C@@H]2CO	x	-4.7	-12.0	x	x	x
O=C(O)[C@@H]1[C@@H](CO)[C@@H]2Cn3c(ccc(C4=CCCCC4)c3=O)[C@H]1N2C(=O)Cc1ccccn1	x	0.4	1.4	x	x	x
O=C1NC(=S)NC(=O)C1=Cc1cccn1-c1ccc(O)cc1	48.8	71.5*	x	15.6	71.4*	-0.1%
C[C@@H]1O[C@@H](O[C@@H]2C=C3CCC4C(CC[C@]5(C)[C@@H](c6ccc(=O)oc6)CC[C@]45O)[C@@]3(C)CC2)[C@H](O)[C@H](O)[C@H]1O (stereo partly specified)	47.4	71.3*	0.1	88.1*	82.5*	1.9%
COc1ccc(C(=O)N/N=C/C23CC[C@@H](O)CC2(O)CC[C@@H]2[C@@H]3CCC3(C)C(C4=CC(=O)OC4)CCC23O)cc1 (stereo partly specified)	-6.2	10.8	17.1	-8.7	-12.1	x
CC(=O)OC1CC(OC2C(O)CC(OC3C(O)CC(OC4CCC5(C)C(CCC6C5CCC5(C)C(C7=CC(=O)OC7)CCC65O)C4)OC3C)OC2C)OC(C)C1OC1OC(CO)C(O)C(O)C1O (stereo unspecified)	42.5	52.9*	85.8*	76.0*	80.5*	-16.7%
CCN1CCN(Cc2ccc(OC(F)(F)F)cc2)CC1	9.9	x	-10.9	-3.2	-9.1	x
O=C(Cc1cccnc1)N1CCCCN2[C@H](CO)[C@@H](c3ccc(C#CC4(O)CCCC4)cc3)[C@@H]2C1	x	-0.3	-1.8	x	x	x
O=C(Cc1ccccc1)N1CCCCN2[C@H](C1)[C@@H](c1ccc(C#Cc3ccccc3)cc1)[C@@H]2CO	x	x	18.1	x	x	x
CC1OC(OC2CC(O)C3(CO)C4C(O)CC5(C)C(C6=CC(=O)OC6)CCC5(O)C4CCC3(O)C2)C(O)C(O)C1O (stereo unspecified)	44.2	67.7*	89.6*	80.0*	91.6*	4.6%
CC(C)CC#Cc1ccc([C@@H]2[C@H](CO)N3CCCCN(C(=O)Cc4ccccn4)C[C@@H]23)cc1	x	2.4	12.8	x	x	x
CC1=CC2OC3CC4OC(=O)C=CC=CC(C(C)O)OCC(O)C(C)CC(=O)OCC2(CC1O)C4(C)C31CO1 (stereo unspecified)	84.2*	51.1*	107.0*	83.6*	99.3*	x
C[C@@H]1O[C@@H](O[C@H]2C[C@@H](O)[C@]3(CO)[C@H]4[C@H](O)C[C@]5(C)[C@@H](C6COC(=O)C6)CC[C@]5(O)[C@@H]4CC[C@]3(O)C2)[C@H](O)[C@H](O)[C@H]1O (stereo partly specified)	46.0	70.3*	81.2*	54.8*	71.1*	-0.9%
CC=Cc1ccc2n(c1=O)C[C@H]1[C@H](CO)[C@@H](C(=O)OC)[C@@H]2N1C(=O)CC (mixture of isomers)	x	-4.5	-2.3	x	x	x
COC(=O)[C@@H]1[C@@H](CO)[C@@H]2Cn3c(ccc(-c4ccccc4)c3=O)[C@H]1N2CC1CCCC1	x	-1.5	11.6	x	x	x
CC1=CC2OC3CC4OC(=O)C=CC=CC(=O)OCCC(C)C(O)C(=O)OCC2(CC1O)C4(C)C31CO1 (stereo unspecified)	84.4*	x	x	84.6*	96.0*	x
